# Unmarked numbers belong to inactive results. Inconclusive results are not listed. The source made the active and inactive calls. Calls follow the shape of the dose curve; as a rule, active = well fitted cell-killing curve with a large enough effect; inconclusive = small, poorly fitted or top-dose-only effect; inactive = flat fitted curve, though single readings scatter.
# Test: MultiTox-Fluor Cytotoxicity Assay - LYMP1-003 - Live Cells (AID 962);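 also: cells exposed to compound for 16 hours at 37 °C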;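 as to activity change, negative = fewer live cells: 0% = DMSO only and full loss = 92 µM tetraoctylammonium bromide; cytotoxic hits lower the live-cell protease signal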
# Conditions: LYMP1-003 lymphoblastoid cells, MultiTox-Fluor live-cell protease fluorescence; series mostly up to 92.2 µM; activity change, negative = fewer live cells: at the top concentration
# Summary of the method: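 Readout: live-cell fluorescence (Ex/Em=405/510) from GF-AFC cleavage after 60 min MultiTox-Fluor reagent at room temperature. Lymphoblastoid LYMP1-003 cells, 16 hr compound treatment, 37 C. Concentration-response fitted to standard Hill equation for AC50.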
# Potency is read from the fitted curve at half-maximal effect.
SMILES,"activity change, negative = fewer live cells",Potency
Cc1cc(Nc2ccc(O)cc2)ccc1N,-29.7%,–
CN(C)c1ccc(C2(c3ccc(N(C)C)cc3)OC(=O)c3cc(N(C)C)ccc32)cc1,-0.492%,–
CO[C@H]1/C=C/O[C@@]2(C)Oc3c(C)c(O)c4c(O)c(c5c(c4c3C2=O)NC2(CCN(CC(C)C)CC2)N=5)=NC(=O)/C(C)=C\C=C\[C@H](C)[C@H](O)[C@@H](C)[C@@H](O)[C@@H](C)[C@H](OC(C)=O)[C@@H]1C,-17.9%,–
O=C(OCC(COC(=O)c1ccccc1)(COC(=O)c1ccccc1)COC(=O)c1ccccc1)c1ccccc1,-7.61%,–
ClC1=C(Cl)C(Cl)(Cl)C(Cl)=C1Cl,-1.99%,–
CC(=O)Nc1ccc(C(=O)CCl)cc1,–,31.6 µM (active)
Nc1ccc2cc3ccccc3cc2c1,-3.13%,–
c1ccc2c(c1)-c1cccc3c1c-2cc1ccccc13,-3.02%,–
O=C=Nc1ccc(Cc2ccc(N=C=O)cc2)cc1,-5.42%,–
O=[N+]([O-])c1cc([N+](=O)[O-])c2ccc(S(=O)(=O)O)cc2c1O,-32.8%,–
Cc1cc(O)c(C(C)(C)C)cc1Sc1cc(C(C)(C)C)c(O)cc1C,–,39.8 µM (active)
CCC(C)Nc1ccc(NC(C)CC)cc1 (stereo not given),–,12.6 µM (active)
CNc1ccc(O)cc1,–,31.6 µM (active)
C=CC(=O)OCCOCCOC(=O)C=C,–,31.6 µM (active)
O=C1OC2(c3cc(Br)c(O)c(Br)c3Oc3c2cc(Br)c(O)c3Br)c2c(Cl)c(Cl)c(Cl)c(Cl)c21,-35.5%,–
c1ccc2c(c1)ccc1cc3c(ccc4ccccc43)cc12,-3.61%,–
C/C=C1\C(=O)C[C@H]2[C@@H]3CCC4=CC(=O)CC[C@]4(C)[C@H]3CC[C@]12C,-1.98%,–
C=C(C)c1ccccc1,-0.142%,–

# Test: Cell Viability - LYMP1-003 - Assay at 24 hr (AID 963);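 as to viability change, negative = cytotoxic: plate controls were DMSO only for no effect and tetraoctylammonium bromide positive control for full effect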
# Conditions: LYMP1-003 lymphoblastoid cell viability; series mostly up to 92.2 µM; viability change, negative = cytotoxic: at the top concentration
# Summary of the method: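 CellTiter-Glo luminescence (intracellular ATP) read after 24 hr, 37 C compound exposure of 2500 LYMP1-003 human lymphoblastoid cells/well in complete medium; qHTS concentration series; AC50 via standard Hill equation.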
SMILES,"viability change, negative = cytotoxic",Potency
c1cc(OCC2CO2)cc(OCC2CO2)c1 (stereo not given),6.11%,–
Cc1cc(Nc2ccc(O)cc2)ccc1N,-23.9%,–
CN(C)c1ccc(C2(c3ccc(N(C)C)cc3)OC(=O)c3cc(N(C)C)ccc32)cc1,-0.25%,–
CO[C@H]1/C=C/O[C@@]2(C)Oc3c(C)c(O)c4c(O)c(c5c(c4c3C2=O)NC2(CCN(CC(C)C)CC2)N=5)=NC(=O)/C(C)=C\C=C\[C@H](C)[C@H](O)[C@@H](C)[C@@H](O)[C@@H](C)[C@H](OC(C)=O)[C@@H]1C,-29.9%,–
O=C(OCC(COC(=O)c1ccccc1)(COC(=O)c1ccccc1)COC(=O)c1ccccc1)c1ccccc1,7.5%,–
ClC1=C(Cl)C(Cl)(Cl)C(Cl)=C1Cl,-4.85%,–
CC(=O)Nc1ccc(C(=O)CCl)cc1,–,39.8 µM (active)
Nc1ccc2cc3ccccc3cc2c1,-10.4%,–
c1ccc2c(c1)-c1cccc3c1c-2cc1ccccc13,-3%,–
O=C=Nc1ccc(Cc2ccc(N=C=O)cc2)cc1,1.3%,–
O=[N+]([O-])c1cc([N+](=O)[O-])c2ccc(S(=O)(=O)O)cc2c1O,1.98%,–
Cc1cc(O)c(C(C)(C)C)cc1Sc1cc(C(C)(C)C)c(O)cc1C,–,39.8 µM (active)
CCC(C)Nc1ccc(NC(C)CC)cc1 (stereo not given),–,12.6 µM (active)
CNc1ccc(O)cc1,–,25.1 µM (active)
C=CC(=O)OCCOCCOC(=O)C=C,–,31.6 µM (active)
O=C1OC2(c3cc(Br)c(O)c(Br)c3Oc3c2cc(Br)c(O)c3Br)c2c(Cl)c(Cl)c(Cl)c(Cl)c21,-23.3%,–
Oc1ccc2cc(SSc3ccc4cc(O)ccc4c3)ccc2c1,–,50.1 µM (active)
c1ccc2c(c1)ccc1cc3c(ccc4ccccc43)cc12,-3.39%,–
C/C=C1\C(=O)C[C@H]2[C@@H]3CCC4=CC(=O)CC[C@]4(C)[C@H]3CC[C@]12C,-20.9%,–
C=C(C)c1ccccc1,-3.86%,–

# Test: Cell Viability - LYMP1-003 - Assay at 40 hr (AID 964); also: nearly all actives have a fitted effect of over 60% in size; as to activity change, negative = cytotoxic: % is scaled to controls: 0 for no effect and ±100 for the full control effect
# Conditions: LYMP1-003 lymphoblastoid viability; series mostly up to 92.2 µM; activity change, negative = cytotoxic: at the top concentration
# Summary of the method: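 LYMP1-003 lymphoblastoid cells, 2500/well; 5 hr preincubation, 40 hr compound exposure, 37 C; CellTiter-Glo 30 min RT; luminescence; Hill-fit AC50. Positive control tetraoctylammonium bromide.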
SMILES,"activity change, negative = cytotoxic",Potency
c1cc(OCC2CO2)cc(OCC2CO2)c1 (stereo not given),-30%,–
CN(C)c1ccc(C2(c3ccc(N(C)C)cc3)OC(=O)c3cc(N(C)C)ccc32)cc1,-10.8%,–
O=C(OCC(COC(=O)c1ccccc1)(COC(=O)c1ccccc1)COC(=O)c1ccccc1)c1ccccc1,10.4%,–
ClC1=C(Cl)C(Cl)(Cl)C(Cl)=C1Cl,-6.95%,–
CC(=O)Nc1ccc(C(=O)CCl)cc1,–,39.8 µM (active)
Nc1ccc2cc3ccccc3cc2c1,-28.9%,–
c1ccc2c(c1)-c1cccc3c1c-2cc1ccccc13,6.6%,–
O=C=Nc1ccc(Cc2ccc(N=C=O)cc2)cc1,-10.1%,–
O=[N+]([O-])c1cc([N+](=O)[O-])c2ccc(S(=O)(=O)O)cc2c1O,-11.1%,–
Cc1cc(O)c(C(C)(C)C)cc1Sc1cc(C(C)(C)C)c(O)cc1C,–,39.8 µM (active)
CCC(C)Nc1ccc(NC(C)CC)cc1 (stereo not given),–,10 µM (active)
CNc1ccc(O)cc1,–,25.1 µM (active)
C=CC(=O)OCCOCCOC(=O)C=C,–,25.1 µM (active)
O=C1OC2(c3cc(Br)c(O)c(Br)c3Oc3c2cc(Br)c(O)c3Br)c2c(Cl)c(Cl)c(Cl)c(Cl)c21,-23.2%,–
Oc1ccc2cc(SSc3ccc4cc(O)ccc4c3)ccc2c1,–,50.1 µM (active)
c1ccc2c(c1)ccc1cc3c(ccc4ccccc43)cc12,-0.143%,–
C=C(C)c1ccccc1,-0.463%,–
